High-throughput results (PubChem BioAssay)
DAX1 inh-1 – DAX1 (NR0B1) inhibitors, primary screen, cell-based, HEK293, Gal4-DAX1, luciferase luminescence. Nuclear receptor subfamily 0 group B member 1 (Homo sapiens), P51843. HEK293 Gal4-DAX1 luciferase reporter. inhibition, % at 6.75 µM. hit rate 0.99% among 340,000. AID 504766, 2011;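 active means inhibition above the mean over all tested compounds plus 3 SD, cut at about 4.2% in these data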;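 further: 0% = DAX1-transfected cells with DMSO and 100% = empty-vector control cells with DMSO; inhibition shows as a rise in luminescence from relieved DAX1 repression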
SMARCA2 activ – SMARCA2 (BRM) function activators, primary screen, cell-based, luminescence, high throughput. MG213 cells, MMTV-luciferase reporter, dexamethasone, overnight. activation, % at 9.1 µM. hit rate 1% among 370,000. AID 652017, 2013; in the data active means activation above about 7.8%;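 further: 0% = vehicle wells and 100% = reference activator wells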
DAX1 inh-2 – DAX1 (NR0B1) inhibitors on StAR promoter, primary screen, cell-based, luminescence, SF-1 (NR5A1), full-length DAX-1 | HEK293T StAR-luciferase reporter, SF-1/DAX-1 repression relief | inhibition, % at 6.8 µM | hit rate 1.1% among 370,000;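 active means inhibition above the mean over all tested compounds plus 3 SD, cut at about 3.6% in these data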;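 further: 0% = DAX-1 cells with DMSO and 100% = cells lacking DAX-1 with DMSO; higher inhibition means more luminescence from relief of DAX-1 repression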
hcDAF-12 act – H. contortus DAF-12 nuclear receptor activators, primary screen, cell-based, luminescence, HEK293, lit1-tk-luc reporter; AID 652067, 2013; hit rate 1.4% among 370,000; HEK293 hcDAF-12 lit1-tk-luc reporter; 0% DMSO, 100% Δ7-dafachronic acid; activation, % at 6.8 µM;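 active means activation above the mean of all tested compounds plus 3 SD, cut at about 5.5% in these data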;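 further: 100% = response to 3 µM Δ7-dafachronic acid high control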
ssDAF12 agonist – S. stercoralis DAF-12 nuclear receptor activators, primary screen, cell-based, luminescence, HEK293, GRIP1 co-expression, lit1-tk-luc. Nuclear hormone receptor DAF-12 (Strongyloides stercoralis). HEK293 ssDAF-12/GRIP1 lit1-tk-luc reporter; % of 3 µM dafachronic acid response. activation, % at 6.8 µM. hit rate 1% among 370,000;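 active means activation above the mean over all tested compounds plus 3 SD, cut at about 0.9% in these data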;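 further: 0% = DMSO-only wells and 100% = 3 µM delta7-dafachronic acid wells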
hgDAF-12 ag – H. glycines DAF-12 receptor agonists, primary screen, cell-based, luminescence, HEK293, GAL4 fusion, UAS-luciferase; HEK293 GAL4-hgDAF12 UAS-luciferase reporter, agonist luminescence; normalized to butyrate control; hit rate 1.8% among 370,000; activation, % at 6.8 µM; AID 687014, 2013;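 active means activation above a cutoff set at the mean of all screened compounds plus 3 SD, cut at about 10% in these data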;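 further: 0% = DMSO wells and 100% = sodium butyrate wells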
LXR ag – LXR agonists, Gal4 luciferase reporter, confirmation, counter-screen for hcDAF-12 agonist project, cell-based, luminescence, HEK293, H. contortus campaign; shares compounds with hcDAF-12 act; HEK293 Gal4-LXR tk-luc reporter, 24 h; normalized: DMSO 0%, positive control 100%; activation, % at 6.8 µM; 3,400 tested, under 10 active; AID 743027, 2013;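 active means mean percent activation of the reporter above a cutoff set as the average over tested compounds plus their standard deviation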
Target sequence (P55055 whole entry, looked up, the tested form may be a part): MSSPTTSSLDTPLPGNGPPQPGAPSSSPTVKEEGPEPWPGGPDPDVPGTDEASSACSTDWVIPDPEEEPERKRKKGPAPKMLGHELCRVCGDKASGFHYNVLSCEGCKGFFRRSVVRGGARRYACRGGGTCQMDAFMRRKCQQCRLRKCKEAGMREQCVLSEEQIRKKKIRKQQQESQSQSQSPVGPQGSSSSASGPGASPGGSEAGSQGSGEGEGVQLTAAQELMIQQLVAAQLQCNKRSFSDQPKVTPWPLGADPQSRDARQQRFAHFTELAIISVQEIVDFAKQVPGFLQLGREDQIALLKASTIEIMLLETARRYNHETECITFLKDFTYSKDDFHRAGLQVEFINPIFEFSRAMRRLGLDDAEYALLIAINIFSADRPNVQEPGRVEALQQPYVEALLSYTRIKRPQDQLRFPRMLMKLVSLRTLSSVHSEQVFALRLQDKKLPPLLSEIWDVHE
hcDAF12 conf – H. contortus DAF-12 receptor agonists, confirmation, cell-based, luminescence, HEK293, lit1-tk-luc, triplicate | shares compounds with hcDAF-12 act | HEK293 hcDAF-12 lit1-tk-luc reporter; % of Δ7-dafachronic acid response | activation, % at 6.8 µM | hit rate 61% among 3,400 | AID 743032, 2013;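 active means mean activation across triplicate tests above the threshold derived from the earlier primary screen, cut at about 5.5% in these data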;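 further: 0% = DMSO only wells and 100% = 3 µM Δ7-dafachronic acid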
Numbers without * were called inactive; / = no result shown. Shown are actives, neighbours in structure and some others; about 4.8% of the full set was active somewhere.

SMILES	DAX1 inh-1	SMARCA2 activ	DAX1 inh-2	hcDAF-12 act	ssDAF12 agonist	hgDAF-12 ag	LXR ag	hcDAF12 conf
COC(=O)c1sc(-c2ccc(Cl)cc2)cc1NC(=O)COCC(=O)O	-1	0	0	1	-1	1	/	/
Cc1ccc(NC(=O)C2COc3ccccc3O2)cc1 (stereo not given)	2	4	2	6.6*	0	12*	1	7.7*
COc1ccc(-c2cc(=O)[nH][nH]2)cc1	-1	1	-1	-2	-1	-2	/	/
CCCc1cc(N2CCOCC2)n2nc(C)c(-c3ccccc3)c2n1	1	-4	0	1	-1	-2	/	/
Cc1cc2c(cc1C)CSC(c1ccc(O)cc1)SC2	-1	-2	1	-1	-1	-1	/	/
COc1ccc(NC(=O)C(c2ccccn2)N(C(C)=O)c2ccc(C)cc2)cc1 (stereo not given)	-1	-1	1	10*	1.6*	4	0	4
CCCN(CCC)CCCNC(=O)c1cn(C)c2ccc(S(=O)(=O)N(C)C3CCCCC3)cc2c1=O	0	2	-2	0	-2	2	/	/
CO[C@H]1CN(C)C(=O)c2ccc(NC(=O)C3CCC3)cc2OC[C@H](C)N(Cc2ccc(F)cc2)C[C@@H]1C	/	-1	2	-1	-2	0	/	/
O=C(O)CCNc1cc(N2CCN(C(=O)c3ccco3)CC2)c2noc3c2c1C(=O)c1ccccc1-3	-1	-3	-1	-1	-1	-3	/	/
Cc1ccc(NC(=O)c2ccc3nc[nH]c3c2)nc1	1	4	9.6*	8.9*	0	7	1	5
CC(=O)NNc1ncnc2ccccc12	8.7*	0	1	10.0*	1	5	0	4
O=C(Cc1nc2ccccc2[nH]c1=O)c1ccccc1	1	-1	2	8.1*	1.2*	11*	2	9.9*
C[C@@H]1CN([C@@H](C)CO)C(=O)CCCn2cc(nn2)CO[C@H]1CN(C)C(=O)CCCN(C)C	0	4	1	2	-1	0	/	/
Cc1c(C(=O)NC2CCCCC2)oc2ccc(F)cc12	4	4	1	18*	1	10*	1	8.3*
Cc1ccc(NP(=O)(c2ccc(N(C)C)cc2NC(=O)c2cccs2)N2CCOCC2)cc1 (stereo not given)	0	0	0	8.4*	1.5*	6	0	2
CC(=O)/C(C(=N)N1CCN(c2cccc(Cl)c2)CC1)=C(\C)O	2	0	0	-2	-1	1	/	/
Cc1cccc(OCCCn2c(=O)sc3ccccc32)c1	0	0	0	2	0	6	/	/
CC(C)C(=O)N[C@H]1CCC2C3CC=C4C[C@@H](O)CC[C@]4(C)C3CC[C@@]21C (stereo not given in full)	-1	-2	-2	-1	-1	-2	/	/
Cc1csc2ncc(C(=O)Nc3ccon3)c(=O)n12	-1	1	0	9.5*	-1	2	0	1
CC1(C)Oc2ccc(NC(=O)C3COc4ccccc4O3)cc2O1 (stereo not given)	0	2	4.4*	8.9*	1.9*	12*	1	7.6*
Cc1cccc(C(=O)NCC(=O)N2CCCC2)c1	0	-1	1	1	-1	3	/	/
COc1ccccc1N(CC(=O)NCCSc1ccccc1)S(=O)(=O)c1ccccc1	0	-3	2	-1	-1	-2	/	/
Cc1ccc(NC(=O)C2Oc3ccccc3OC2C)cc1 (stereo not given)	0	1	0	9.1*	0	2	0	6.9*
Cc1ccc(NC(=O)C2COc3ccccc3O2)nc1 (stereo not given)	2	4	3	9.5*	1	12*	1	9.4*
O=C1c2cccnc2C(=O)N1Cc1ccc(S(=O)(=O)NCc2ccco2)s1	1	-2	0	0	-1	1	/	/
SMILES	DAX1 inh-1	SMARCA2 activ	DAX1 inh-2	hcDAF-12 act	ssDAF12 agonist	hgDAF-12 ag	LXR ag	hcDAF12 conf
CN(C)c1ccc(P(=O)(Nc2ccc([N+](=O)[O-])cc2)N2CCOCC2)c(NC(=O)c2cccs2)c1 (stereo not given)	1	1	0	8.0*	0	3	0	5
Cc1ccc(C2Nc3ccccc3-c3nc4ccccc4n32)o1 (stereo not given)	-1	1	0	6.7*	0	12*	1	2
Cn1c2ccccc2c2cc(/C=N/NC(=O)c3cc(O)cc(O)c3)ccc21	0	-2	-1	-2	-1	2	/	/
CC1(C)CC(=O)N(CC(=O)NCc2ccccc2)c2ccccc2S1(=O)=O	0	-2	0	14*	-2	1	0	1
O=C(Nc1ccc(N2CCCCC2)cc1)c1ccc([N+](=O)[O-])o1	0	3	0	7.2*	1	8	1	5
O=S(=O)(O)c1ccc(N2N=C(c3ccccc3)CC2c2ccccc2)cc1 (stereo not given)	1	-1	0	7.4*	0	4	0	1
Cc1noc(C)c1S(=O)(=O)N(CC(=O)N1CCn2c1nc1ccccc12)c1ccc(C(C)C)cc1	3	-1	0	8.4*	0	-3	0	5
COc1cccc(C(=O)NCCSc2ccc(C)cc2)c1	0	-1	-1	-1	-1	-1	/	/
CSc1ccc(CN(C)CC(=O)N(C)CC(=O)Nc2ccccc2Br)cc1	0	-1	-1	-2	0	-3	/	/
